From PubChem BioAssay (EPA / NIEHS)
Records with an inconclusive call do not appear. The source made the active and inactive calls. Rule for the calls, unless noted: active = hit-call score of the fitted dose curve at least 0.9, where 1 is the maximum; inconclusive = response in the unintended direction; inactive = score below 0.9.

What was measured:
[1] = ATG_NRF2_ARE_CIS: Attagene CIS-FACTORIAL HepG2 Assay for human Nuclear Factor Erythroid 2 Related Factor 2 (NFR2) response to Antioxidant Response Elements (ARE) (AID 2282992; active = hit-call score of the fitted dose curve at least 0.9, where 1 is the maximum; inactive = score below 0.9;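 for AC50: reporter mRNA level measured by RT-PCR and capillary electrophoresis fluorescence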); details: HepG2 Attagene ARE/NRF2 reporter, transcription factor activity; actives raise or lower the signal
How it was run: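 Multiplexed reporter mRNA profiling in HepG2 after a 24 h chemical exposure. Curves fitted in both directions relative to DMSO negative control.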

[2] = ATG_Oct_MLP_CIS: Attagene CIS-FACTORIAL HepG2 Assay for human Octamer-Binding Transcription Factor (Oct) (AID 2282993; active = hit-call score of the fitted dose curve at least 0.9, where 1 is the maximum; inactive = score below 0.9); details: HepG2 Attagene cis-factorial Oct reporter, mRNA; actives raise or lower the signal
How it was run: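 HepG2, transient MRTU transfection, cis promoter elements; 24 h dosing; RT-PCR/CE fluorescence read-out of reporter mRNA; fit both directions vs DMSO.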

[3] = biological target: Cellular tumor antigen p53 (Homo sapiens) (UniProt P04637); test: ATG_p53_CIS: Attagene CIS-FACTORIAL HepG2 Assay for human p53 Transcription Factor (AID 2282994; active = hit-call score of the fitted dose curve at least 0.9, where 1 is the maximum; inactive = score below 0.9); details: HepG2 p53 cis-element reporter, Attagene mRNA; actives raise or lower the signal
How it was run: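 Multiplexed reporter mRNA assay in human HepG2 liver cells; cis-regulated units report endogenous factor activity. Values come from bidirectional curve fitting against DMSO negative control after 24 h treatment.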

[4] = biological target: human Peroxisome Proliferator-activated Receptor delta (PPARd), PPARD (gene 5467) (UniProt Q03181); test: ATG_PPARd_TRANS: Attagene TRANS-FACTORIAL HepG2 Assay for human Peroxisome Proliferator-activated Receptor delta (PPARd) (AID 2283002)
How it was run: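 Transient HepG2 transfection (multiple GAL4-UAS RTUs, chimeric receptor-Gal4); 24 h dosing; total RNA → oligo(dT) RT → PCR → 6-FAM primer extension → HpaI cut → CE. Positive direction vs DMSO.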

[5] = biological target: Nuclear receptor subfamily 1 group I member 2 (Homo sapiens) (UniProt O75469); test: ATG_PXR_TRANS: Attagene TRANS-FACTORIAL HepG2 Assay for human Pregnane X Receptor (PXR) (AID 2283008)
How it was run: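 Measures mRNA induction of a GAL4-UAS-driven reporter in human HepG2 cells transiently expressing PXR fused to Gal4, following 24 h treatment. DMSO served as negative control and baseline.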

[6] = biological target: human RAR-related Orphan Receptor beta (RORb), RORB (gene 6096) (UniProt Q92753); test: ATG_RORb_TRANS: Attagene TRANS-FACTORIAL HepG2 Assay for human RAR-related Orphan Receptor beta (RORb) (AID 2283010)
How it was run: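 HepG2 cells were transiently transfected with multiplexed GAL4-UAS reporter units expressing chimeric nuclear receptor–GAL4 proteins, then dosed for 24 h. Reporter mRNA was quantified by RT-PCR with fluorescent labelling and capillary electrophoresis; gain of signal was fitted relative to DMSO.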

[7] = biological target: Retinoic acid receptor RXR-alpha (Homo sapiens) (UniProt P19793); test: ATG_RXRa_TRANS: Attagene TRANS-FACTORIAL HepG2 Assay for human Retinoid X Receptor alpha (RXRa) (AID 2283012)
How it was run: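 HepG2 cells transiently transfected with multiplexed GAL4-UAS reporter units and chimeric NR-GAL4 fusions, dosed 24 h. Reporter mRNA measured by RT-PCR, FAM labelling, HpaI digestion and capillary electrophoresis; gain-of-signal fitted relative to DMSO baseline.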

[8] = biological target: human Retinoid X Receptor beta (RXRb), RXRB (gene 6257) (UniProt P28702); test: ATG_RXRb_TRANS: Attagene TRANS-FACTORIAL HepG2 Assay for human Retinoid X Receptor beta (RXRb) (AID 2283013)
How it was run: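 HepG2 cells transiently transfected with multiplexed reporter units driven by GAL4-UAS and exogenous chimeric NR-Gal4 proteins; treated 24 h. Reporter mRNA measured by RT-PCR, 6-FAM labelling and capillary electrophoresis; gain-of-signal fitted versus DMSO baseline.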

[9] = biological target: human Retinoic Acid Receptor beta (RARb), RARB (gene 5915) (UniProt P10826); test: ATG_RARb_TRANS: Attagene TRANS-FACTORIAL HepG2 Assay for human Retinoic Acid Receptor beta (AID 2283004)
How it was run: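 Readout is reporter mRNA induction: RNA reverse-transcribed, PCR-amplified, FAM-labelled, HpaI-cut and resolved by capillary electrophoresis. Transiently transfected HepG2 cells carrying exogenous NR–Gal4 chimeras were dosed for 24 h; activity fitted upward relative to DMSO.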

[10] = biological target: Peroxisome proliferator-activated receptor gamma (Homo sapiens) (UniProt P37231); test: ATG_PPARg_TRANS: Attagene TRANS-FACTORIAL HepG2 Assay for human Peroxisome Proliferator-activated Receptor-gamma (PPARg) (AID 2283007)
How it was run: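 Read-out: reporter mRNA induction, detected by fluorescence after RT-PCR and capillary electrophoresis. Transiently transfected human HepG2 liver cells carrying a chimeric NR-Gal4 construct were dosed for 24 h; activity was fitted upward relative to DMSO.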

[11] = biological target: Retinoic acid receptor alpha (Homo sapiens) (UniProt P10276); test: ATG_RARa_TRANS: Attagene TRANS-FACTORIAL HepG2 Assay for human Retinoic Acid Receptor alpha (RARa) (AID 2283005)
How it was run: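 Reporter transcripts, measured by RT-PCR with fluorescent labeling and capillary electrophoresis after 24 h dosing, reflect activity of an exogenous human RARa–GAL4 fusion in transiently transfected HepG2. Fitted for increase relative to DMSO.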

[12] = biological target: human RAR-related Orphan Receptor gamma (RORg), RORC (gene 6097) (UniProt P51449); test: ATG_RORg_TRANS: Attagene TRANS-FACTORIAL HepG2 Assay for human RAR-related Orphan Receptor gamma (RORg) (AID 2283011)
How it was run: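 Transient MRTU transfection of HepG2 (TRANS format, exogenous NR-Gal4 chimera). 24 h dosing. Total RNA → oligo(dT) RT → PCR → 6-FAM labelling → HpaI cut → CE. Gain vs DMSO.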

[13] = biological target: human Peroxisome Proliferator-activated Receptor alpha (PPARa), PPARA (gene 5465) (UniProt Q07869); test: ATG_PPARa_TRANS: Attagene TRANS-FACTORIAL HepG2 Assay for human Peroxisome Proliferator-activated Receptor alpha (PPARa) (AID 2283001)
How it was run: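 Reporter transcripts from GAL4-UAS units in transfected HepG2 were quantified 24 h after dosing. Detection used reverse transcription, PCR, fluorescent primer extension and capillary electrophoresis, with DMSO as baseline.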

[14] = biological target: human Retinoic Acid Receptor gamma (RARg), RARG (gene 5916) (UniProt P13631); test: ATG_RARg_TRANS: Attagene TRANS-FACTORIAL HepG2 Assay for human Retinoic Acid Receptor gamma (RARg) (AID 2283009)
How it was run: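 HepG2 cells transiently transfected with multiplexed reporter units expressing chimeric RARg-GAL4 and GAL4-UAS-driven reporters; 24 h compound exposure. Reporter mRNA quantified by RT-PCR with fluorescent labelling and capillary electrophoresis; gain-of-signal fitted relative to DMSO baseline.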

Measured: AC50

Cellular tumor antigen p53 (Homo sapiens), sequence (P04637 whole entry, looked up): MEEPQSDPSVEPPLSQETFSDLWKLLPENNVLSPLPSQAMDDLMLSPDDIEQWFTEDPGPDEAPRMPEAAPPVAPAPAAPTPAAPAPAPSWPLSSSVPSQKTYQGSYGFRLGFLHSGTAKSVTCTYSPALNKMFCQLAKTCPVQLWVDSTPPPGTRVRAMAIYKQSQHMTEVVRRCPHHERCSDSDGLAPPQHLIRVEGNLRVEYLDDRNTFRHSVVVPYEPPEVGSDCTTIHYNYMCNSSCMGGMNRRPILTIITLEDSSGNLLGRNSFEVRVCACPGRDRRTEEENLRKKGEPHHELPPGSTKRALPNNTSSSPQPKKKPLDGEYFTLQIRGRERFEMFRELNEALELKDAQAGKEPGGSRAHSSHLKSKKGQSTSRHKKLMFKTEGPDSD
Retinoic acid receptor alpha (Homo sapiens), sequence (P10276 whole entry, looked up, the tested form may be a part): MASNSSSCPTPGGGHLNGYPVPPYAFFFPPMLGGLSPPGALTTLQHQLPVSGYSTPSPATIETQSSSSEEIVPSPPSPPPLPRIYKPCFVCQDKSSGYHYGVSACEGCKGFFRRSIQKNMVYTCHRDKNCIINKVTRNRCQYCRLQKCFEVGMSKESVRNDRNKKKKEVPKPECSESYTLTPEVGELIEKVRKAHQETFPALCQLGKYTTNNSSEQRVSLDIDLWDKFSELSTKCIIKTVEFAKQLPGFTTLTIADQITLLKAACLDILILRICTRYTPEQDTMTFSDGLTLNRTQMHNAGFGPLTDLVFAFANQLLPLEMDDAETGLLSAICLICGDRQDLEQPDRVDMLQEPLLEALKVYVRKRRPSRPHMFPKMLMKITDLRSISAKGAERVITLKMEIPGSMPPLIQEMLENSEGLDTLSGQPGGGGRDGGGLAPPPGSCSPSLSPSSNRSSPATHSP
human Peroxisome Proliferator-activated Receptor delta (PPARd), PPARD (gene 5467), sequence (Q03181 whole entry, looked up, the tested form may be a part): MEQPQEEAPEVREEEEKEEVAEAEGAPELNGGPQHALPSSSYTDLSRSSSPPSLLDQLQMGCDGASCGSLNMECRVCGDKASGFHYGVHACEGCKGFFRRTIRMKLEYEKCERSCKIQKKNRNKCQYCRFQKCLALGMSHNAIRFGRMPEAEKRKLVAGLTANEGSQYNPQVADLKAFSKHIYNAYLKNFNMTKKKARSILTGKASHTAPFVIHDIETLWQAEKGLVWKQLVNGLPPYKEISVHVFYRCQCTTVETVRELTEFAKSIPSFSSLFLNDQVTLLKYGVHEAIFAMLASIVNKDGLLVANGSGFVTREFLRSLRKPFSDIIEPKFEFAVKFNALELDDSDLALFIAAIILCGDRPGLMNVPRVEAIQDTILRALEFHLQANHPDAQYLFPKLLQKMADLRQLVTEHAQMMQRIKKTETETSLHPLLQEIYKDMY
human Peroxisome Proliferator-activated Receptor alpha (PPARa), PPARA (gene 5465), sequence (Q07869 whole entry, looked up, the tested form may be a part): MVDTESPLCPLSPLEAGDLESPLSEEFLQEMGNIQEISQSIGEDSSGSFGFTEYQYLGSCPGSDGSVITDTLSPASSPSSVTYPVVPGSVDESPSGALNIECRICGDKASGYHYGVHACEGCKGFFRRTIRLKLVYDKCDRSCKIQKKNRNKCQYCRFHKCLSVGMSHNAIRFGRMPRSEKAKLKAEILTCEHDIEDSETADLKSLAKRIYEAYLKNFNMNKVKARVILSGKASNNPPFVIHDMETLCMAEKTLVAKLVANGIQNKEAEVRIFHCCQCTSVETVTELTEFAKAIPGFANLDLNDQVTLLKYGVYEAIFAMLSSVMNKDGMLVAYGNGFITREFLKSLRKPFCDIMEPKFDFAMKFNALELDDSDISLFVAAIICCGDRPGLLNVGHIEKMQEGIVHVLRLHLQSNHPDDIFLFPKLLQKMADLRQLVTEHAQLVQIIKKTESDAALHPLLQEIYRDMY
human Retinoic Acid Receptor gamma (RARg), RARG (gene 5916), sequence (P13631 whole entry, looked up, the tested form may be a part): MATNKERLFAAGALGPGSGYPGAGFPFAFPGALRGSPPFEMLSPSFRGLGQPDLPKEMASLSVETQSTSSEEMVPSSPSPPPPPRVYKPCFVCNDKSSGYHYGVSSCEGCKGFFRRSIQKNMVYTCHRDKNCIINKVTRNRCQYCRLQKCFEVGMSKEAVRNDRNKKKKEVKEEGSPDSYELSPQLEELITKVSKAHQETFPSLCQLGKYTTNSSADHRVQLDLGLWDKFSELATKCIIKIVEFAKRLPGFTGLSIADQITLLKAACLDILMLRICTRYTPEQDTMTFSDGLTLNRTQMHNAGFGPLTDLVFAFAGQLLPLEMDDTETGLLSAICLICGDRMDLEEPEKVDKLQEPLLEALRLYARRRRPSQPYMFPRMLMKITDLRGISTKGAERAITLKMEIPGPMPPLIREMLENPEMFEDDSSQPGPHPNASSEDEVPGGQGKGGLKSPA
Peroxisome proliferator-activated receptor gamma (Homo sapiens), sequence (P37231 whole entry, looked up, the tested form may be a part): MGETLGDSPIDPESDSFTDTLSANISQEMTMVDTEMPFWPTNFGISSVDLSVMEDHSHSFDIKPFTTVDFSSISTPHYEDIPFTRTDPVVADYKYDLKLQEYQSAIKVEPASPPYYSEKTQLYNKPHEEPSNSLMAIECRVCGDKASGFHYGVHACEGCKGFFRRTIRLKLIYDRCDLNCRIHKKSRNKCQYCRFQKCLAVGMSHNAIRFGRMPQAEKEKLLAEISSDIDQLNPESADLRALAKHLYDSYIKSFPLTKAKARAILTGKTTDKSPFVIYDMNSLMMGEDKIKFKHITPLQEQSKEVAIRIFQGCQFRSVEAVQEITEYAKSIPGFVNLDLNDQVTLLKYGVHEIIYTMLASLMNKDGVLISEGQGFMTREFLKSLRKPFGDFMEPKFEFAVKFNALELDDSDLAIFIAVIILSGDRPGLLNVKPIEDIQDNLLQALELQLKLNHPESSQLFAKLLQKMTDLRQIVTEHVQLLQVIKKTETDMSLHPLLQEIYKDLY
Retinoic acid receptor RXR-alpha (Homo sapiens), sequence (P19793 whole entry, looked up, the tested form may be a part): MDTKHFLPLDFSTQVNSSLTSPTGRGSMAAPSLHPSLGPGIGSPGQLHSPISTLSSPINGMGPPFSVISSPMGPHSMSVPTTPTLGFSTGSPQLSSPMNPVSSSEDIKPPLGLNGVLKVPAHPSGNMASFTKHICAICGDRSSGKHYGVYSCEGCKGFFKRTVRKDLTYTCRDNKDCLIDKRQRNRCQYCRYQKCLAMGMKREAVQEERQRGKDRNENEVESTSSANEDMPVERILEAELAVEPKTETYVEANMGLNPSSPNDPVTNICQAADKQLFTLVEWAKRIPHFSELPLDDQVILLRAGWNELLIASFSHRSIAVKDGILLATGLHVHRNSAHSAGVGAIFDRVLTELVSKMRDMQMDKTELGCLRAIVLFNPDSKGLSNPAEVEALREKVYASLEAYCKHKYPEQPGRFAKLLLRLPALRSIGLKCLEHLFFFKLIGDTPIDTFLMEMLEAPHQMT
human RAR-related Orphan Receptor beta (RORb), RORB (gene 6096), sequence (Q92753 whole entry, looked up, the tested form may be a part): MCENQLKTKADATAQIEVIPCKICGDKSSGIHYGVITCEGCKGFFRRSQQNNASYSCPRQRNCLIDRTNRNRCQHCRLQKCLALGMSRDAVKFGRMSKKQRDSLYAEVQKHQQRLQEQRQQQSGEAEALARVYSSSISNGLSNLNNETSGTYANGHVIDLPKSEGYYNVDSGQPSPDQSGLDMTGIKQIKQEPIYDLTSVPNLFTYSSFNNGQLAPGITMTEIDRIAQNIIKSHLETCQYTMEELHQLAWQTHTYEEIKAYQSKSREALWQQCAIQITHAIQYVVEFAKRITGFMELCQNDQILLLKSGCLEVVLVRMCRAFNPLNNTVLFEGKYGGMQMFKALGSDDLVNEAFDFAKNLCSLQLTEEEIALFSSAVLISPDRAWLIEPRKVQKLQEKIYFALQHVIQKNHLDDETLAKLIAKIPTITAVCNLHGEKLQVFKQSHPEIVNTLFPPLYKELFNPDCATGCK
human RAR-related Orphan Receptor gamma (RORg), RORC (gene 6097), sequence (P51449 whole entry, looked up, the tested form may be a part): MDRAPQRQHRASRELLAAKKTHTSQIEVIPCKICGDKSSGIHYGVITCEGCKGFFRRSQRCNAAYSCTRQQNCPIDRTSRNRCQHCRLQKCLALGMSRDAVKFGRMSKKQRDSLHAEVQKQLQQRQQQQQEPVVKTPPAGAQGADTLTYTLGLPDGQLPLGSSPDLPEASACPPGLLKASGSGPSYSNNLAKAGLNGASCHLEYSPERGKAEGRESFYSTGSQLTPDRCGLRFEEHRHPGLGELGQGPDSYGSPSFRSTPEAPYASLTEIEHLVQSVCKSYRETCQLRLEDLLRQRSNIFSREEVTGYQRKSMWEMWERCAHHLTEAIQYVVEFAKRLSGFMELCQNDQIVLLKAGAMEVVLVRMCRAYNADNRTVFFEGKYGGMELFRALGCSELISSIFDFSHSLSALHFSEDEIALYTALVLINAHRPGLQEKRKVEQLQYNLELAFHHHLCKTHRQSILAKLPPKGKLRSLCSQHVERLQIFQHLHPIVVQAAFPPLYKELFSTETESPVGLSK
human Retinoic Acid Receptor beta (RARb), RARB (gene 5915), sequence (P10826 whole entry, looked up, the tested form may be a part): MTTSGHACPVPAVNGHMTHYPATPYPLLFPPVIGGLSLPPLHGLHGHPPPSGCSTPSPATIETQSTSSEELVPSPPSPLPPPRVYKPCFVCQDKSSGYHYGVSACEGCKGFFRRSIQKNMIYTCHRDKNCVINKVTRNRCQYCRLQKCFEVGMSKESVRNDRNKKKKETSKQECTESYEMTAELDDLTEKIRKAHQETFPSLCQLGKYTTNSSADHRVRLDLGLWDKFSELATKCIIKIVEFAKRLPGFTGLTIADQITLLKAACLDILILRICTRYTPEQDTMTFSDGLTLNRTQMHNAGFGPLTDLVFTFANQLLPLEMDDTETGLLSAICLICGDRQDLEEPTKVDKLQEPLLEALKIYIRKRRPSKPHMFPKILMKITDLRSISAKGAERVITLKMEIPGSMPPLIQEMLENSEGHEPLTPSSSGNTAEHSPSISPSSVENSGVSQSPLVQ

N#CS
inactive: [1] | [2] | [3] | [4] | [5] | [6] | [7] | [8]

FC(F)OCC(F)(F)C(F)(F)F
inactive: [1] | [2] | [3] | [4] | [9] | [5] | [7] | [8]

O=[N+]([O-])c1cc([As](=O)(O)O)ccc1O
inactive: [1] | [2] | [3] | [4] | [5] | [6] | [8]

O=C(NC(=O)c1c(F)cccc1F)Nc1cc(Cl)c(Oc2ncc(C(F)(F)F)cc2Cl)c(Cl)c1
inactive: [2] | [3] | [4] | [10] | [5]
active: [1] 31.9 µM

CC(C)[N+](=O)[O-]
not listed: [7] | [8] | [10] | [13] | [14]
inactive: all other assays above

Nc1nc(N)nc(Cl)n1
inactive: [1] | [2] | [3] | [13] | [14] | [12]

C=CCc1ccccc1O
inactive: [1] | [2] | [3] | [13] | [5] | [7] | [8]

COC(=O)Nc1cccc(OC(=O)Nc2cccc(C)c2)c1
inactive: [1] | [2] | [3] | [4] | [10] | [5] | [6]

CC(C)C(C)(N)C#N (stereo not drawn)
not listed: [6] | [9] | [10] | [13] | [14]
inactive: all other assays above

CCC[N+](CCC)(CCC)CCC
not listed: [9] | [10] | [12] | [13]
inactive: all other assays above

CC(C)(c1ccc(O)c(-c2ccccc2)c1)c1ccc(O)c(-c2ccccc2)c1
inactive: [2] | [3] | [4] | [9] | [11] | [14] | [7]
active: [1] 4.64 µM | [5] 1.45 µM

CCCCCCCCBr
inactive: [1] | [2] | [3] | [13] | [10] | [7] | [8]

CC(F)(F)CC(F)(F)F
not listed: [6] | [9] | [11] | [12] | [13]
inactive: all other assays above

ClCCCCl
inactive: [1] | [2] | [3] | [4] | [5] | [12] | [7]

CCC[CH2][Sn]([Cl])([Cl])[CH2]CCC
inactive: [3] | [4]
active: [1] 0.315 µM | [2] 0.949 µM | [10] 0.73 µM

CCCCCCCCCCCCBr
active: [1] 55.7 µM | [10] 43.3 µM
inactive: [2] | [3] | [13] | [8]

COC(F)(C(F)(F)C(F)(F)F)C(F)(C(F)(F)F)C(F)(F)F (stereo not drawn)
not listed: [6] | [7] | [13]
inactive: all other assays above

CCCCN(CCCCO)N=O
not listed: [9] | [11] | [12] | [13] | [14]
inactive: all other assays above

C=C(C)[C@@H]1CC=C(C=O)CC1
inactive: [2] | [3] | [4]
active: [1] 80.5 µM | [10] 22.5 µM | [5] 11 µM

CS(=O)(=O)c1ccc(C(=O)C2C(=O)CCCC2=O)c(Cl)c1COCC(F)(F)F
inactive: [1] | [2] | [3] | [13] | [5] | [12] | [7]
